Common to all, as to conditions: mRNA level, 48 h; actives raise or lower the signal
Read-out in assay [1]: ATP-citrate lyase (ACLY), ACLY (gene 47)
Briefly: LTEA_HepaRG_ACLY: Life Technologies and Expression Analysis (LTEA) Assay for ATP-citrate lyase (ACLY) using HepaRG (AID 2283466). In short, it runs like this: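 ACLY mRNA quantified by qRT-PCR on Fluidigm arrays against three housekeeping genes, after 48 h chemical treatment of HepaRG cells (top concentration 100 uM, half-log steps, 0.5% DMSO vehicle). Up- or down-regulation fitted relative to DMSO.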

Read-out in assay [2]: Peroxisomal acyl-coenzyme A oxidase 1 (ACOX1) gene, ACOX1 (gene 51)
Briefly: LTEA_HepaRG_ACOX1: Life Technologies and Expression Analysis (LTEA) Assay for Peroxisomal acyl-coenzyme A oxidase 1 (ACOX1) gene using HepaRG (AID 2283467). The method in brief:
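ACOX1 transcript levels were quantified by TaqMan qRT-PCR against three housekeeping genes after 48 h chemical exposure of differentiated human HepaRG cells. Exposure used eight half-log steps topping at 100 uM, 0.5% DMSO vehicle, in duplicate. Bidirectional curve fits were made relative to DMSO.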

Read-out in assay [3]: Alkaline Phosphatase, Placental (ALPP) gene, ALPP (gene 250)
Briefly: LTEA_HepaRG_ALPP: Life Technologies and Expression Analysis (LTEA) Assay for Alkaline Phosphatase, Placental (ALPP) gene using HepaRG (AID 2283468).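 On AC50: differentiated human HepaRG liver cells in serum-free induction medium.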 The method in brief:
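ALPP transcript level, measured by qRT-PCR and normalized to three housekeeping genes (ACTB, GAPDH, POLR2A), after 48 h dosing of differentiated HepaRG in serum-free induction medium. Top concentration 100 uM with half-log dilutions (8 points, 0.5% DMSO, duplicates); bidirectional fitting relative to DMSO.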

Read-out in assay [4]: Bcl-2 (BAD) gene, BAD (gene 572)
Put plainly: LTEA_HepaRG_BAD: Life Technologies and Expression Analysis (LTEA) Assay for Bcl-2 (BAD) gene using HepaRG (AID 2283469). The method in brief:
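Read-out: qRT-PCR of BAD mRNA, normalized to three housekeeping genes. Human HepaRG cultures got 48 h chemical exposure in 0.5% DMSO, duplicate eight-point half-log series topping at 100 uM. Gain or loss of signal fitted versus DMSO vehicle.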

Read-out in assay [5]: Bcl-2 (BAX) gene, BAX (gene 581)
Put plainly: LTEA_HepaRG_BAX: Life Technologies and Expression Analysis (LTEA) Assay for Bcl-2 (BAX) gene using HepaRG (AID 2283470). The method in brief: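 qRT-PCR read-out of BAX mRNA, normalized to three housekeeping genes, after 48 h chemical exposure of human HepaRG cells in serum-free induction medium; eight-point half-log series, top 100 uM, 0.5% DMSO vehicle; bidirectional fit versus DMSO.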

Read-out in assay [6]: adenosine kinase (ADK) gene, ADK (gene 132)
Put plainly: LTEA_HepaRG_ADK: Life Technologies and Expression Analysis (LTEA) Assay for adenosine kinase (ADK) gene using HepaRG (AID 2283471). The method in brief:
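HepaRG (human liver), 48 h chemical exposure, 8-pt half-log series, top 100 uM, 0.5% DMSO vehicle. Readout: ADK mRNA by qRT-PCR vs housekeeping genes; bidirectional curve fit relative to DMSO baseline.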

Read-out in assay [7]: Alpha-fetoprotein (AFP) gene, AFP (gene 174)
Put plainly: LTEA_HepaRG_AFP: Life Technologies and Expression Analysis (LTEA) Assay for Alpha-fetoprotein (AFP) gene using HepaRG (AID 2283472). The method in brief: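 qRT-PCR (Fluidigm TaqMan) readout of AFP transcript, normalized to three housekeeping genes, fitted bidirectionally against 0.5% DMSO baseline. HepaRG cells received chemicals for 48 h in serum-free induction medium, top concentration 100 uM, half-log steps.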

Read-out in the next assay: BCL2L11 (gene 10018)
Put plainly: LTEA_HepaRG_BCL2L11: Life Technologies and Expression Analysis (LTEA) Assay for Bcl-2 (BCL2L11) gene using HepaRG (AID 2283473). The method in brief:
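BCL2L11 transcript levels are measured by Fluidigm qRT-PCR, normalized to three housekeeping genes. HepaRG cultures were plated 48 h, then treated 48 h with test chemical (top 100 uM, half-log, 0.5% DMSO vehicle); curves were fitted bidirectionally against DMSO.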

Read-out in assay [8]: Apolipoprotein A-V (APOA5) gene, APOA5 (gene 116519)
Briefly: LTEA_HepaRG_APOA5: Life Technologies and Expression Analysis (LTEA) Assay for Apolipoprotein A-V (APOA5) gene using HepaRG (AID 2283474). In short, it runs like this: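 APOA5 transcript levels were quantified by qRT-PCR, normalized to three housekeeping genes, after 48 h chemical treatment of HepaRG cells (8 points, 100 uM maximum, half-log steps, 0.5% DMSO). Curves fitted in both directions against vehicle.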

Read-out in assay [9]: Apoptosis regulator Bcl-2 (Homo sapiens) (UniProt P10415)
Put plainly: LTEA_HepaRG_BCL2: Life Technologies and Expression Analysis (LTEA) Assay for Bcl-2 gene using HepaRG (AID 2283475).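 Further: BCL2 transcript by TaqMan qRT-PCR normalised to ACTB GAPDH and POLR2A.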 In short, it runs like this: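 qRT-PCR read-out (Fluidigm TaqMan) of BCL2 transcript, normalised to three housekeeping genes, after 48 h chemical exposure of HepaRG cells; 8-point half-log series, top 100 uM, 0.5% DMSO vehicle. Gain or loss of signal fitted relative to DMSO baseline.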

Activity calls are given as the source filed them. How the source made its calls: active means hit-call score of the fitted dose curve at least 0.9, where 1 is the maximum; inactive means score below 0.9.

Apoptosis regulator Bcl-2 (Homo sapiens), sequence (P10415 whole entry, looked up): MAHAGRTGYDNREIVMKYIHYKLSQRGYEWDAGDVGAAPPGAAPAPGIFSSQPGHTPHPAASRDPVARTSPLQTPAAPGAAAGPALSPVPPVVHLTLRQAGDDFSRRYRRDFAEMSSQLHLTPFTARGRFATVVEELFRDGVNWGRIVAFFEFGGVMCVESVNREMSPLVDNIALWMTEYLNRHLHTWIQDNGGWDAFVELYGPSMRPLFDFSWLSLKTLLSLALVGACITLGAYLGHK

Turning to `C[N+]1(C)CCCCC1`, the call in [1], in assay [2], in assay [3], in assay [4], in assay [5] and in assay [6] was inactive. Besides, the molecule was classed as inactive (in [7]; in the assay with BCL2L11 (gene 10018); in [8]; in assay [9]).

With `CCOP(=O)(OCC)Oc1cc(C)nc(C(C)C)n1`, the call in assay [1], in [2], in assay [3], in [4], in [5] and in assay [6] was inactive. In addition, the molecule was classed as inactive (in assay [7]; with BCL2L11 (gene 10018); in [8]; in assay [9]).

Take `CCOP(=S)(OCC)Oc1ccc2c(C)c(Cl)c(=O)oc2c1`: the molecule was called inactive (in [1]; in assay [2]; in assay [4]; in [5]; in assay [6]; with BCL2L11 (gene 10018)). For the same molecule, the result in assay [8] and in assay [9] was inactive. In addition, the AC50 in assay [3] was 50 µM (active); in [7], 36.6 µM (active).

On to `CCOC(=O)CC(SP(=O)(OC)OC)C(=O)OCC` (stereo not given), for which the molecule was classed as inactive in assay [1], in assay [2], in [3], in assay [4], in assay [5] and in [6]. Also, the result (in assay [7]; with BCL2L11 (gene 10018); in [8]; in [9]) was inactive.

Take `O=[N+]([O-])c1cc(C(F)(F)F)c(Cl)c([N+](=O)[O-])c1Nc1ncc(C(F)(F)F)cc1Cl`: the AC50 was 50 µM (active) in [1]; 60.2 µM (active) in assay [2]; 9.95 µM (active) in [3]; 50 µM (active) in assay [6]; 23 µM (active) in assay [7]; 66.3 µM (active) with BCL2L11 (gene 10018). Moreover, the outcome in assay [4], in assay [5], in assay [8] and in [9] was inactive.

As for `C#CCC1=C(C)C(OC(=O)C2C(C=C(C)C)C2(C)C)CC1=O` (stereo not given), the molecule was called inactive in [1], in assay [2], in assay [3], in assay [4], in [5] and in assay [6]. In addition, the call (with BCL2L11 (gene 10018); in assay [8]; in [9]) was inactive. Moreover, the AC50 in assay [7] is 81.1 µM (active).

With `COc1cc(OC)nc(Sc2cccc(Cl)c2C(=O)O)n1`, the molecule was called inactive in [1], in [2], in assay [3], in assay [4], in [5] and in [6]. The molecule was classed as inactive (in assay [7]; in the assay with BCL2L11 (gene 10018); in assay [8]; in assay [9]).

With `FC(F)C(F)(F)OCC(Cn1cncn1)c1ccc(Cl)cc1Cl` (stereo not given), the AC50 is 12.2 µM (active) in assay [1]; 53.6 µM (active) in assay [2]; 55 µM (active) in [3]; 32.3 µM (active) in assay [5]; 20.2 µM (active) in assay [7]; 35.6 µM (active) in assay [8]. For the same molecule, in [9], the AC50 is 30.2 µM (active). Moreover, the molecule was called inactive (in [4]; in assay [6]; with BCL2L11 (gene 10018)).

As for `CCCSP(=O)(OCC)SCCC`, the result in assay [1], in assay [2], in assay [3], in assay [4], in assay [5] and in assay [6] was inactive. For the same molecule, the molecule was classed as inactive (in [7]; in the assay with BCL2L11 (gene 10018); in [9]). The AC50 in assay [8] was 12.9 µM (active).

`CCCCSP(=O)(SCCCC)SCCCC`: the molecule was classed as inactive in [1], in assay [2], in [3], in [4], in assay [5] and in assay [6]. The outcome (with BCL2L11 (gene 10018); in assay [8]; in assay [9]) was inactive. The AC50 in [7] was 50 µM (active).

On to `CN1COCN(Cc2cnc(Cl)s2)C1=N[N+](=O)[O-]`, for which the molecule was classed as inactive in [1], in [2], in assay [3], in assay [4], in assay [5] and in [6]. The outcome (in [7]; with BCL2L11 (gene 10018); in assay [8]; in assay [9]) was inactive.

Regarding `Nc1c(Cl)cc([N+](=O)[O-])cc1Cl`, the call in assay [1], in [4] and in assay [5] was inactive. For the same molecule, the AC50 in [2] was 22.8 µM (active); in assay [3], 50 µM (active); in assay [6], 64.1 µM (active); in assay [7], 39.3 µM (active); in the assay with BCL2L11 (gene 10018), 50 µM (active); in assay [8], 68.5 µM (active). Moreover, in assay [9], the concentration at half-maximal activity (AC50) was 50 µM (active).

On to `CCc1cccc(CC)c1N(COC)C(=O)CCl`, for which the call in assay [1], in assay [2], in assay [3], in assay [4], in assay [5] and in assay [6] was inactive. Also, the result (in [7]; in the assay with BCL2L11 (gene 10018); in assay [8]; in assay [9]) was inactive.

`CN(C)NC(=O)CCC(=O)O`: the molecule was classed as inactive in assay [1], in assay [2], in assay [3], in assay [4], in assay [5] and in assay [6]. Besides, the result (in assay [7]; with BCL2L11 (gene 10018); in [8]; in assay [9]) was inactive.

Turning to `CC[C@H](C)[C@H]1O[C@]2(C=C[C@@H]1C)C[C@@H]1C[C@@H](C/C=C(\C)[C@@H](O[C@H]3C[C@H](OC)[C@@H](O[C@H]4C[C@H](OC)[C@@H](NC)[C@H](C)O4)[C@H](C)O3)[C@@H](C)/C=C/C=C3\CO[C@@H]4[C@H](O)C(C)=C[C@@H](C(=O)O1)[C@]34O)O2`, the call in assay [1], in assay [4], in assay [8] and in assay [9] was inactive. Also, the AC50 in [2] is 13 µM (active); in assay [3] it was 11.9 µM (active); in assay [5] it was 50 µM (active); in assay [6], 50 µM (active); in [7], 87.7 µM (active); in the assay with BCL2L11 (gene 10018), 12.5 µM (active).

As for `CC(Oc1cccc(Cl)c1)C(=O)O` (stereo not given), the result in assay [1], in assay [2], in [3], in [4], in assay [5] and in assay [6] was inactive. Further, the molecule was classed as inactive (in [7]; in the assay with BCL2L11 (gene 10018); in [8]; in assay [9]).

On to `CNC(=O)ON=C(SC)C(=O)N(C)C`, for which the outcome in assay [1], in assay [2], in assay [3], in assay [4], in assay [5] and in assay [6] was inactive. In addition, the outcome (in [7]; in the assay with BCL2L11 (gene 10018); in assay [8]; in [9]) was inactive.

Broadly, the AC50 is the concentration giving half of the maximal activity seen.

These data come from PubChem BioAssay (EPA / NIEHS).
